# In PubChem BioAssay (NCI):
# About 83,000 compounds went through this panel and 20% of them were active in at least one assay; those are over-represented in the sample as a whole.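 Interpretation: 100, growth as untreated; towards 0, rising growth inhibition; 0, no net growth; 0 to -100, cell death. Compounds scoring below 10 were considered active.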 A number with no mark means an inactive call. Active and inactive are the calls of the source.
# Tests used:
# Assay in all cases: NCI-60 one-dose screen, 48 h (100 = growth as untreated, 0 = no growth, -100 = all killed)
# [1] = system: NCI-H322M lung; conditions: 10 µM unless noted
# [2] = system: HOP-62 NSCLC; conditions: 10 µM unless noted
# [3] = system: NCI-H522 lung; conditions: 10 µM unless noted
# [4] = system: A549/ATCC NSCLC; conditions: 10 µM unless noted
# [5] = system: SF-295 CNS; conditions: 10 µM unless noted
# [6] = system: U251 CNS; conditions: 10 µM unless noted
# [7] = system: UO-31 renal; conditions: 10 µM unless noted
# [8] = system: CAKI-1 renal; conditions: 10 µM unless noted
# [9] = system: A498 renal; conditions: 10 µM unless noted
# [10] = system: CCRF-CEM leukemia; conditions: 10 µM unless noted
# [11] = system: MOLT-4 leukemia; conditions: 10 µM
# [12] = system: OVCAR-5 ovarian; conditions: 10 µM unless noted
# [13] = system: SK-OV-3 ovarian; conditions: 10 µM unless noted
# [14] = system: HS 578T breast; conditions: 10 µM unless noted
# [15] = system: T-47D breast; conditions: 10 µM unless noted
# [16] = system: HOP-92 NSCLC; conditions: 10 µM unless noted
# [17] = system: HT29 colon; conditions: 10 µM unless noted
# [18] = system: EKVX NSCLC; conditions: 10 µM unless noted
SMILES,growth [1],growth [2],growth [3],growth [4],growth [5],growth [6],growth [7],growth [8],growth [9],growth [10],growth [11],growth [12],growth [13] [%],growth [14],growth [15],growth [16],growth [17],growth [18]
CC1(C)N=C(N)N=C(N)N1c1cccc(C(=O)Nc2cccc(S(=O)(=O)F)c2)c1,100%,105%,99.8%,104%,84.9%,99.8%,78.5%,98.8%,73.9%,97.5%,112%,89.4%,117,92.7%,84%,,,
O=[N+]([O-])c1ccc2cnn(CSP(=S)(c3ccccc3)c3ccccc3)c2c1,92.9%,59.3%,,73.3%,96.3%,74.1%,58.9%,81.5%,,45.9%,,96.7%,,,69.5%,65.7%,39.6%,
Nc1cccc2c1Oc1ccccc1O2,102%,102%,,97%,119%,99.6%,201%,88%,118%,87.7%,103%,98.3%,184,112%,,80.3%,119%,99.7%
O=C1NC(=S)NC(=O)C1=Cc1ccccc1,119%,,117%,101%,97.9%,103%,87.7%,,,,115%,100%,,95.9%,,,139%,111%
Oc1ccccc1OB(Oc1ccccc1O)N(CCCl)CCCl,,104%,-6.22% (active),,102%,,51.9%,80.4%,88.6%,18.4%,57.6%,102%,112,106%,101%,74.5%,,
CCC[CH2][Sn]([CH2]CCC)([CH2]CCC)[O]C(=O)CC,-95.2% (active),,-81.2% (active),-78.8% (active),-81.4% (active),-84.6% (active),,-95.2% (active),-96.4% (active),,7.41% (active),-91.2% (active),,-38.4% (active),,,-81.2% (active),-43.9% (active)
O=C1NC(=O)C(O)(C2(O)C(=O)NC(=O)NC2=O)C(=O)N1,132%,97.6%,94.3%,,133%,99.9%,86.1%,104%,89.1%,70.1%,85.2%,,111,99%,101%,,104%,110%
O=[N+]([O-])c1cc([N+](=O)[O-])c(Cl)c(Cl)c1Cl,96.5%,,-86.5% (active),80.3%,98.5%,-79.4% (active),-63.2% (active),,,-22.3% (active),2.06% (active),65.6%,101,,-27.9% (active),2.39% (active),-85.5% (active),67.4%
COc1ccc(OC)c(/C=C(/C)[N+](=O)[O-])c1,98%,38.9%,-78.1% (active),75.8%,110%,26.7%,-46.3% (active),6.25% (active),110%,-2.22% (active),0.523% (active),108%,,70.6%,19.9%,,-29% (active),83.9%
NC(=O)OCC(CO)(c1ccccc1)c1ccccc1,,94.9%,98.8%,103%,93.5%,,,91.8%,81.7%,94.4%,98.7%,95.3%,99.1,110%,97.3%,92.9%,97.9%,
CN1CCN(C(=O)COc2ccc(/C=C3\CC4C5CC=C6CC(Cl)CCC6(C)C5CCC4(C)C3=O)cc2)CC1 (stereo not drawn),85.7%,96.7%,61.5%,65%,82.8%,34.1%,99.9%,70.1%,75.3%,49.3%,59.3%,99.7%,85.8,,,,-9.75% (active),68.2%
CCOP(=O)(OCC)Oc1ccc(Sc2ccc(OP(=O)(OCC)OCC)cc2)cc1,,93.2%,91.2%,97.5%,97.5%,,75%,93.1%,85.2%,86.3%,93.8%,,103,109%,,79.7%,108%,
CC(CC(C#N)(c1ccccc1)c1ccccc1)N1CCOCC1 (stereo not drawn),107%,,,95.6%,,99.2%,74.6%,92.9%,88.8%,99.5%,82.3%,89.5%,,111%,,83.5%,106%,
CC[C@@H](C)/C=C(C)/C=C/C(=O)c1c(O)c(-c2ccc(O)cc2)cn(O)c1=O,22.5%,9.35% (active),21.9%,3.85% (active),-28.7% (active),3.54% (active),,-54.9% (active),39.3%,9.47% (active),,,17.8,48%,15.8%,,,-0.798% (active)
CC1(C)N=C(N)N=C(N)N1c1ccc(CCCCc2ccc(S(=O)(=O)F)cc2)cc1,31.2%,,,14%,7.77% (active),16.7%,104%,,42.3%,23.4%,25.3%,41.2%,69.1,,16.6%,,8.88% (active),
CCC1CN1P(=O)(OCCOC)N1CC1CC (stereo not drawn),101%,111%,,101%,,102%,88.6%,,119%,,108%,103%,118,114%,104%,98.4%,104%,
CC(C)Nc1ccc(Nc2ccccc2)cc1,73.4%,35.3%,40.8%,24.1%,12.5%,12.5%,,41.6%,65.9%,38.3%,43.6%,65.1%,27.7,17.9%,42.9%,,7.96% (active),29.4%
O=C(NCc1ccc([N+](=O)[O-])cc1)Nc1ccc(S(=O)(=O)F)cc1,88.3%,70.5%,,75%,,85.7%,61.2%,78%,55.9%,81.4%,87.3%,83.9%,94.9,,57%,,,
C/C(=N/OC(=O)N(C)C)c1cc(Cl)ccc1Cl,,95.6%,83.5%,101%,98.6%,,77.4%,98.9%,86.8%,91.7%,89.7%,104%,,105%,96.7%,107%,,
CN1C(=O)NC(=O)C(N=Nc2ccc(Cl)cc2)C1=O (stereo not drawn),102%,123%,81.3%,101%,,108%,104%,,60.9%,106%,96%,,120,114%,101%,,99.1%,96.3%
CC(=O)Nc1ccc(C=C2C(=O)NC(=O)NC2=O)cc1,104%,103%,104%,100%,104%,103%,84.5%,97.5%,,86.1%,88%,107%,105,,106%,91.5%,109%,106%
O=S(=O)(O)c1ccc(-c2ccc([As](=O)(O)O)cc2)cc1,104%,98.6%,88.8%,94.4%,101%,95.6%,89.1%,,,99.7%,101%,106%,105,110%,89.5%,-91% (active),99.1%,101%
